In the library only some 8% were active in any assay of this set; here they are far more common.
HT1080-NT tox – qHTS for induction of synthetic lethality in tumor cells producing 2HG: qHTS for the HT-1080-NT fibrosarcoma cell line; HT-1080-NT fibrosarcoma viability, CellTiter-Glo ATP luminescence, 48 h; Potency, µM (doses to about 46.1 µM), most hits filed as cytotoxic; 360,000 compounds, 1.6% hits; AID 686970, 2013;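 also: NT is the 2HG producing partner of a matched IDH1 knockdown line; nearly all actives have a fitted effect of over 55% in size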
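750 cells/well, RPMI + 5% FBS; 2 h settle, compound pin-transfer, 48 h at 37 degrees C. CellTiter-Glo 10 min RT, luminescence. Normalized to DMSO and media-only wells.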
MCF10A rereplic – A quantitative high throughput screen for small molecules that induce DNA re-replication in MCF 10a normal breast cells. MCF 10A DNA re-replication, Hoechst nuclear intensity, 48 h. Potency, µM (titrated, usually from 46.1 µM), usual class: activators. 350,000 compounds, 2.9% hits; also: nearly all actives have a fitted effect of over 50% in size
SW480 rerep – A quantitative high throughput screen for small molecules that induce DNA re-replication in SW480 colon adenocarcinoma cells. SW480 DNA re-replication, Hoechst DNA content imaging, 48 h. Potency, µM (doses to about 46.1 µM), usual class: activators. 340,000 compounds, 1.8% hits. AID 624297, 2012; also: nearly all actives have a fitted effect of over 55% in size
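Quantitative HTS format with DMSO vehicle controls; 48 hr drug incubation at 37 C, then 40 min Hoechst staining and scanning imager measurement at 405 nm excitation.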
KB-3-1 cytotox – qHTS assay for MDR1-selective chemotherapeutics: Primary screen using the parental adenocarcinoma cell KB-3-1. KB-3-1 viability, CellTiter-Glo ATP luminescence, 72 h. 400,000 compounds, 1.4% hits. Potency, µM (top dose mostly 46.1 µM), hits mostly cytotoxic; also: nearly all actives have a fitted effect of over 60% in size
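72 h, 37 °C compound treatment of KB-3-1 parental cells; CellTiter-Glo added, 10 min, luminescence read. Data corrected against DMSO-only plates and normalized before curve fitting.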
HT1080 IDH1KD tx – qHTS for induction of synthetic lethality in tumor cells producing 2HG: qHTS for the HT-1080-IDH1KD cell line; Potency, µM (titrated, usually from 46.1 µM), most hits filed as cytotoxic; 360,000 compounds, 2% hits; HT-1080 IDH1 knockdown viability, ATP luminescence, 48 h
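CellTiter-Glo luminescence after 48 h compound exposure at 37 degrees C of IDH1-knockdown HT-1080 cells in 5% FBS RPMI. %Activity scaled between DMSO wells and cell-free media wells, with curves fitted and assigned curve classes.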
KB-V1 MDR tox – qHTS assay for MDR1-selective chemotherapeutics: Primary screen using the drug-selected MDR subline cells KB-V1 | 400,000 compounds, 3.4% hits | KB-V1 MDR cells viability, CellTiter-Glo, 72 h | Potency, µM (highest dose often 46.1 µM), hits mostly cytotoxic; also: nearly all actives have a fitted effect of over 60% in size
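Following 72 h at 37 degrees C with compound, KB-V1 cell viability was read by CellTiter-Glo luminescence, medium being phenol-red-free DMEM plus 10% FBS; concentration-response parameters came from normalized, curve-fitted qHTS data.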
Each line names hits and unclear results; the compound was inactive in the other large screens. Calls follow the shape of the dose curve; as a rule, active = well fitted curve in the direction sought with a large enough effect; inconclusive = small, poorly fitted or top-dose-only effect, or another doubt; inactive = no such curve, though single readings can be large; an effect the other way counts as inactive or inconclusive.

COc1ccc(/C=N/NC(=O)c2cccc([N+](=O)[O-])c2)cc1OS(=O)(=O)c1ccccc1	none
COc1ccc(CCC(=O)N2CCN(c3ccc(OC)cc3)CC2)cc1	KB-V1 MDR tox inconclusive
C/C(=C/C(=O)NCc1ccccc1)C(=O)O	none
O=C(c1cccc(S(=O)(=O)NCc2ccccc2)c1)N1CCN(c2ccccc2Cl)CC1	HT1080-NT tox inconclusive, MCF10A rereplic inconclusive, SW480 rerep 16µM, KB-3-1 cytotox inconclusive, HT1080 IDH1KD tx inconclusive
O=C(Nc1ccncc1)c1ccc(Cl)c(Cl)c1	none
Cc1cc(C)nc(-n2ncc3c2CC(c2ccccc2)CC3=O)n1 (stereo unspecified)	none
Cc1nnc(Sc2nc3ccccc3o2)c2ccccc12	HT1080-NT tox inconclusive, MCF10A rereplic 12.6µM, SW480 rerep inconclusive, KB-3-1 cytotox inconclusive, HT1080 IDH1KD tx 20.6µM
Cc1ccc(NC(=O)c2ccc(CN3CCc4ccccc4C3)cc2)cc1	HT1080-NT tox inconclusive, MCF10A rereplic inconclusive, HT1080 IDH1KD tx inconclusive, KB-V1 MDR tox 4.1µM
COc1cc(/C=N/N=C(N)N)ccc1OCc1ccc(Cl)cc1	HT1080-NT tox inconclusive, MCF10A rereplic inconclusive, SW480 rerep inconclusive, KB-3-1 cytotox inconclusive, HT1080 IDH1KD tx inconclusive
OC(c1ccc(Cl)cc1)c1ncc(-c2ccc(Oc3ccccc3)cc2)[nH]1 (stereo unspecified)	HT1080-NT tox 23.1µM, KB-3-1 cytotox inconclusive, HT1080 IDH1KD tx 23.1µM (no result: MCF10A rereplic, SW480 rerep)
CCC(CC)C(=O)c1c[nH]c(C(=O)NCCOC)c1	none
CCCCNC(=O)C1CCN(c2nc(OC)nc(OC)n2)CC1	KB-V1 MDR tox 21µM
CCN(CC(=O)NCc1ccc(F)cc1)C(=O)/C=C/c1ccc(OC)cc1	none
Cc1cccc(C(=O)NC(=S)Nc2ccc(Cc3ccncc3)cc2)c1	HT1080-NT tox inconclusive, MCF10A rereplic inconclusive, KB-3-1 cytotox inconclusive, HT1080 IDH1KD tx inconclusive
O=C(Nc1ccccc1N1CCCC1)C1CCN(S(=O)(=O)c2ccc(F)cc2)CC1	SW480 rerep inconclusive, KB-3-1 cytotox inconclusive, KB-V1 MDR tox 8.2µM
CN(C(=O)c1cccc(Nc2ccc(-c3ccc4c(c3)OCCO4)nn2)c1)C1CCCCC1	HT1080-NT tox inconclusive, MCF10A rereplic inconclusive, KB-3-1 cytotox inconclusive, HT1080 IDH1KD tx 14.6µM, KB-V1 MDR tox inconclusive
O=C(c1ccccc1C(=O)N1CCN(c2ccccc2)CC1)N1CCN(c2ccccc2)CC1	none
CC[C@@H]1CCC[C@@H](O)[C@@H](C)C(=O)O[C@H](C)[C@@H](C)C/C=C(C)/C(OC)=C\C(=O)N(C)C([C@@H](C)CC)C(=O)N(C)[C@@H](C(C)C)C(=O)N(C)[C@@H](COC)C(=O)N2CCC[C@H]2C(=O)N(C)[C@@H](C(C)C)C(=O)N2CCC[C@H]2C(=O)O1 (stereo partly specified)	HT1080-NT tox inconclusive, KB-3-1 cytotox inconclusive, HT1080 IDH1KD tx inconclusive, KB-V1 MDR tox 1.8µM (no result: MCF10A rereplic, SW480 rerep)
CC(/C=N/NC(=O)c1cccc(F)c1)=C\c1ccccc1	HT1080-NT tox inconclusive, MCF10A rereplic inconclusive, SW480 rerep 15µM, KB-3-1 cytotox 16µM, HT1080 IDH1KD tx inconclusive, KB-V1 MDR tox inconclusive
O=C(CSCc1ccccc1)N1CCN(c2cccc(C(F)(F)F)c2)CC1	none
Cc1ccc(/C=C/c2ccc3cccc(O)c3n2)s1	SW480 rerep inconclusive, KB-3-1 cytotox inconclusive
Cc1cc(C)nc(NC(=NCc2ccc3c(c2)OCO3)NC(=O)Nc2ccccc2)n1	MCF10A rereplic inconclusive, HT1080 IDH1KD tx inconclusive
CCOc1ccc(S(=O)(=O)N2CCN=C2c2ccccc2)cc1	HT1080-NT tox inconclusive, MCF10A rereplic 21µM, SW480 rerep 7.3µM, KB-3-1 cytotox inconclusive, KB-V1 MDR tox 12µM
CCOC(=O)[C@H](O)[C@@H](O)c1cccc([C@H](O)[C@@H](O)C(=O)OCC)c1	SW480 rerep inconclusive
O=C(c1coc(=O)c(Br)c1)N1CCCc2ccccc21	MCF10A rereplic 14.6µM
Cc1nnc(NC(=O)CSc2nc3c([nH]c4ccccc43)c(=O)n2-c2ccc(Cl)cc2)s1	none (no result: HT1080-NT tox, MCF10A rereplic, SW480 rerep, HT1080 IDH1KD tx)
CC(=O)Nc1cc(-c2ccc(CO)cc2)cn2c(-c3cccc(C(F)(F)F)c3)cnc12	HT1080 IDH1KD tx inconclusive (no result: MCF10A rereplic, SW480 rerep)
CCN(CC)CCC(=O)N1C/C(=C/c2ccccc2)C(=O)/C(=C\c2ccccc2)C1	HT1080-NT tox inconclusive, MCF10A rereplic inconclusive, SW480 rerep inconclusive, HT1080 IDH1KD tx 2.91µM, KB-V1 MDR tox inconclusive
O=S(=O)(N/N=C/c1cn(Cc2ccccc2)c2ccccc12)c1ccccc1	MCF10A rereplic inconclusive, KB-3-1 cytotox inconclusive, KB-V1 MDR tox 20.6µM
Cc1cccc(NC(=S)NNC(=O)c2ccccc2Br)c1	KB-V1 MDR tox inconclusive
CC(C)CCn1cnc2c(NCc3ccccc3)ncnc21	KB-V1 MDR tox 16µM
CCOC(=O)c1ccsc1NC(=O)CCS(=O)(=O)c1ccccc1	SW480 rerep inconclusive (no result: KB-3-1 cytotox, KB-V1 MDR tox)
COC(=O)[C@@H](Cc1c[nH]c2ccccc12)NCc1ccc(B(O)O)cc1	SW480 rerep 1.16µM
Nc1ccc(-c2cc(NC=O)c3ncc(-c4cccc(C(F)(F)F)c4)n3c2)cn1	none (no result: MCF10A rereplic, SW480 rerep)
CCNC(=O)c1c(NC(=O)c2cc(-c3cc(C)cc(C)c3O)n[nH]2)sc2c1CCCC2	MCF10A rereplic 6.5µM
CC(OC(=O)Cn1cnc2c1c(=O)n(C)c(=O)n2C)C(=O)NCc1ccccc1 (stereo unspecified)	MCF10A rereplic inconclusive
Cc1cccc(N2CC(C)Cn3c2nc2c3c(=O)[nH]c(=O)n2C)c1 (stereo unspecified)	HT1080 IDH1KD tx inconclusive
CCOC(=O)c1[nH]c(C)c(C(=O)OC(C)C(=O)Nc2ncc(Cl)cc2Cl)c1C (stereo unspecified)	MCF10A rereplic inconclusive, KB-3-1 cytotox inconclusive, KB-V1 MDR tox 13µM
COc1ccc(Cc2noc(CN3CCC(c4ccncc4)CC3)n2)cc1OC	KB-3-1 cytotox inconclusive, HT1080 IDH1KD tx inconclusive, KB-V1 MDR tox 18µM
CC1CCN(C(=O)COC(=O)c2n[nH]c3ccccc23)CC1	none
CC(C)(C)OC(=O)NCC(=O)NCC(=O)OCc1ccccc1	none
CCOc1ccc2c(c1)OC(c1ccc(C)cc1)(C(F)(F)F)NC2=O (stereo unspecified)	HT1080-NT tox inconclusive, MCF10A rereplic 1.5µM, SW480 rerep inconclusive, HT1080 IDH1KD tx 2.3µM, KB-V1 MDR tox 1.3µM
O=C(COc1cccc([N+](=O)[O-])c1)NN1C(=O)c2ccccc2C1=O	none
Cc1cc(=O)[nH]c(NCc2ccccc2)n1	none
O=C1N/C(=C\c2ccc(N3CCOCC3)c(F)c2)C(=O)N1Cc1ccccc1	HT1080-NT tox inconclusive, MCF10A rereplic inconclusive, HT1080 IDH1KD tx 18µM
COc1ccc(S(=O)(=O)Nc2ccccc2OC)cc1NC(=O)Cc1cccs1	none
CC1(C)COC(c2cccc([N+](=O)[O-])c2)OC1	none
CCCc1cc(NC(=O)COC(=O)c2nccnc2N)n(-c2ccccc2)n1	none
